Compound activity (PubChem)
In the library only some 0.97% were active in any assay of this set; here they are far more common.
NTR1 agonist: activates human neurotensin receptor 1 | activation, % at 20 µM | AID 493036 | 0.17% of 330,000 active | P30989 | NTR1-U2OS beta-arrestin-GFP spot imaging, agonist mode;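 active = activation at or above 40% of the spot to cytoplasm intensity ratio, with at least 20 cells analyzed; inconclusive = wells under 20 cells, flagged as cytotoxic or low count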
A1 inh: inhibitors of the anti-apoptotic protein A1, read as caspase activation | MEF A1-2A-BIM cells, Caspase-Glo 3/7 luminescence, 3 h; percent of clofoctol response, vehicle zero | caspase activation, % (no concentration beside the values) | 0.066% of 330,000 active | AID 2462;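 active = over half of replicate activation scores above 10%, or exactly half above 10 with the replicate mean above 10; inconclusive = replicate mean below 10 yet half the replicates above 10; inactive = over half of replicates below 10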
Beta2AR agonist: human beta-2 adrenergic receptor agonism by FAP | P07550 | Am2.2-beta2AR cells, FAP receptor internalization, flow cytometry | response, % (no concentration beside the values) | 0.43% of 340,000 active;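 active = response above a set limit, near 3 SD of response in nonfluorescent compounds, cut at about 42% in these data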
Target sequence (P07550 whole entry, looked up): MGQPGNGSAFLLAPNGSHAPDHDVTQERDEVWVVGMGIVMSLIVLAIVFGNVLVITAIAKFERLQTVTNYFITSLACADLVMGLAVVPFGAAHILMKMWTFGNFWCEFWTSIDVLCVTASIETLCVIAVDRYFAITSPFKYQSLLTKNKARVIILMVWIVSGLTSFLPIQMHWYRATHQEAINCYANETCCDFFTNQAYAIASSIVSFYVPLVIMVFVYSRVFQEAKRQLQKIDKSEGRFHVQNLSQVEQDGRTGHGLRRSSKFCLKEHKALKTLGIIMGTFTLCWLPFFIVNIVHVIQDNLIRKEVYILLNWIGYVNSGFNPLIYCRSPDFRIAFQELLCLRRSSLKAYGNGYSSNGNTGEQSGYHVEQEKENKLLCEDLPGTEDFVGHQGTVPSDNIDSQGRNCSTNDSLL
NOD2 RIPK2 PPI: blocks binding of human NOD2 to RIPK2; O43353; CHO BLA complementation NOD2-RIPK2, CCF4 ratio; inhibition, % at 4.98 µM; 0.38% of 360,000 active; AID 624267; in the data active = inhibition above about 21%
TLR9-MyD88 block: inhibitors of human TLR9-MyD88 binding | CHO BLA complementation TLR9-MyD88, CCF4 FRET ratio | inhibition, % at 4.98 µM | 0.21% of 340,000 active | AID 504734;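 active = inhibition above the mean over all tested compounds plus 3 SD, cut at about 21% in these data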
TLR4-MyD88 BLA: blocks binding of human TLR4 to MyD88 | 0.18% of 200,000 active | HeLa CL3-4 TLR4/MyD88 BLA complementation, FRET ratio | AID 861 | O00206+Q99836 | inhibition, % at 8.4 µM; in the data active = inhibition above about 25%
NTR1 ag conf: NTR1 (human) agonism, confirmed. shares compounds with NTR1 agonist. NTR1-U2OS beta-arrestin-GFP translocation imaging. activation, % at 20 µM. 38% of 480 active;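 active = mean activation at 20 µM of at least 40%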
B2AR ag CP1: agonists of human beta-2 adrenergic receptor; AID 540358; percent response (surface receptor), % at 10 µM; 25% of 1,100 active; shares compounds with Beta2AR agonist; Am2.2-beta2AR cells, FAP surface receptor, flow cytometry; hits give low values;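 active = surface receptor percent response at or below 58%, roughly 3 SD from nonfluorescent compounds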
FAP fluor counter: counter-screen for beta-2AR agonists: fluorescence in Am2.2 cells | shares compounds with Beta2AR agonist | FAP fluorogen flow cytometry, fluorescence counterscreen; hits give low values | calls only at 10 µM | 1,100 tested, under 10 active | AID 588765;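 active = percent response below a set limit in fluorescence channel 1 and below 50% in channel 8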
NOD2 RIPK2 conf: NOD2-RIPK2 interaction inhibition confirmed. shares compounds with NOD2 RIPK2 PPI. CHO cells, NOD2-RIPK2 BLA complementation, CCF4 FRET. inhibition, % at 4.98 µM. 70% of 1,200 active;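 active = mean inhibition across replicates above a set limit taken from the earlier primary screen, cut at about 21% in these data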
BLA counter: NOD2-RIPK2 counterscreen BLA reporter activity | shares compounds with NOD2 RIPK2 PPI | CHO BLA reporter, CCF4 FRET ratio | inhibition, % at 4.98 µM | 57% of 1,200 active;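 active = mean inhibition above the low-control mean inhibition plus three low-control SD, cut at about 11% in these data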
Large screens that a line does not name were inactive (follow-up assays come after a bar, where shown).

O=C(Nc1ccc2oc(-c3ccc4ccccc4c3)nc2c1)c1ccc2c(c1)OCCO2	Beta2AR agonist 42.9 | B2AR ag CP1 20.2 | FAP fluor counter inactive
Oc1ccccc1/C=N/Nc1nc2ccccc2o1	none (no result: TLR4-MyD88 BLA) | B2AR ag CP1 inactive | FAP fluor counter inactive
CC(=O)O[C@H](CC(=O)O)C[N+](C)(C)C	none (no result: TLR4-MyD88 BLA)
CCn1c2ccccc2c2cc(Nc3cc(C)nc4ncnn34)ccc21	A1 inh inconclusive, Beta2AR agonist 42.0 | B2AR ag CP1 inactive | FAP fluor counter inactive
Cc1c([N+](=O)[O-])cc(N2C(=O)C=CC2=O)cc1[N+](=O)[O-]	none (no result: NTR1 agonist, A1 inh, TLR4-MyD88 BLA)
O=C(Nc1ccccc1C(=O)O)c1cccc(N2C(=O)c3ccccc3C2=O)c1	none (no result: TLR4-MyD88 BLA) | B2AR ag CP1 inactive | FAP fluor counter inactive
C=CC(COCc1ccccc1)N(C(=O)OC(C)(C)C)S(=O)(=O)c1ccccc1Br (stereo not given)	none (no result: TLR4-MyD88 BLA)
Cc1cc(O)ccc1N/C=C(\C#N)c1nc2ccccc2o1	none
COc1ccc(NC(=O)c2cccc(N3C(=O)c4cccc([N+](=O)[O-])c4C3=O)c2)cc1	none (no result: TLR4-MyD88 BLA) | B2AR ag CP1 inactive | FAP fluor counter inactive
Cc1nn(-c2ccccc2)c2c1C(c1ccc([N+](=O)[O-])cc1)N1C(=N2)C(=O)Nc2ccccc21 (stereo not given)	none
Cc1cccc(OCC(=O)NNc2c3ccccc3nc3ccccc23)c1	none
O=C(O)c1cc(NC(=O)c2cccc(N3C(=O)c4ccccc4C3=O)c2)cc(C(=O)O)c1	none (no result: TLR4-MyD88 BLA) | B2AR ag CP1 inactive | FAP fluor counter inactive
O=C(Cn1nc(-c2ccccc2)ccc1=O)Nc1ccc(NC(=O)c2ccccn2)cc1	Beta2AR agonist 125.0 | B2AR ag CP1 26.2 | FAP fluor counter inactive
Brc1ccc(C2=CC(c3ccco3)n3nnnc3N2)cc1 (stereo not given)	none (no result: TLR4-MyD88 BLA)
COc1ccc(C(=O)/C=C2\C(=O)Nc3ccc(Br)cc32)cc1	none (no result: NTR1 agonist, A1 inh, TLR4-MyD88 BLA)
O=C(Nc1ncc2c(n1)CC(c1cccc(Cl)c1)CC2=O)c1ccco1 (stereo not given)	Beta2AR agonist 43.1 (no result: TLR4-MyD88 BLA) | B2AR ag CP1 inactive | FAP fluor counter inactive
O=C(Cc1c(F)cccc1Cl)Nc1ccccc1C(=O)N1CCCCC1	none (no result: TLR4-MyD88 BLA)
c1ccc(CSc2nnnn2-c2cccc3ccccc23)nc1	Beta2AR agonist 43.3 | B2AR ag CP1 38.9 | FAP fluor counter inactive
CC(=O)Nc1cc(-c2ccc(N(C)C)cc2)cn2c(-c3ccc(F)c(Cl)c3)cnc12	none (no result: NTR1 agonist, A1 inh, Beta2AR agonist, TLR9-MyD88 block, TLR4-MyD88 BLA)
CC(C)NC(=O)c1ccc2c(=O)n(Cc3ccco3)c(=S)[nH]c2c1	none
O=C(Cn1nc(-c2ccccc2)ccc1=O)Nc1ccc(-n2cnnn2)cc1	none (no result: TLR4-MyD88 BLA)
CCOC(=O)N1CCC(NC(=S)Nc2ccc3nc(N4CCN(C)CC4)cc(C)c3c2)CC1	none
O=C1OC(c2ccccc2)(c2ccc(O)cc2)c2ccccc21 (stereo not given)	Beta2AR agonist 43.4 (no result: NTR1 agonist, A1 inh, TLR4-MyD88 BLA) | B2AR ag CP1 inactive | FAP fluor counter inactive
COC(=O)c1ccc2c(c1)C(C)(C)C(/C=C/c1ccc(O)cc1)=[N+]2C	NTR1 agonist 46.2, A1 inh 10.5, Beta2AR agonist 48.9, NOD2 RIPK2 PPI 25.7 | NTR1 ag conf 51.4 | NOD2 RIPK2 conf 70.7 | BLA counter inactive
CNCC(O)c1ccc(OC(=O)C(C)(C)C)c(OC(=O)C(C)(C)C)c1 (stereo not given)	none (no result: TLR4-MyD88 BLA) | B2AR ag CP1 45.5 | FAP fluor counter inactive
CC(C)C[C@@H](CN)NC(=O)c1nc[nH]c1C(=O)N[C@@H](Cc1c[nH]c2ccccc12)C(=O)CNC[C@H](C)NC(=O)c1nc[nH]c1C(=O)N[C@@H](CC(=O)O)C(=O)O	none (no result: NTR1 agonist, A1 inh, TLR4-MyD88 BLA)
COc1ccccc1N1CCN(C(=O)COc2cc(C)ccc2C)CC1	none
N#C/C(=C\c1c(Cl)cccc1Cl)c1nc2ccccc2o1	none | B2AR ag CP1 inactive | FAP fluor counter inactive
CCn1ncc(Br)c1C(=O)Nc1cc(C)cc(C)c1	none
Cc1ccc(-n2nnc3c(SCC(=O)NCC4CCCO4)ncnc32)cc1 (stereo not given)	Beta2AR agonist 51.0 | B2AR ag CP1 inactive | FAP fluor counter inactive
O=C(Cn1nnc(-c2ccccc2)n1)Nc1ccccc1N1CCOCC1	none | B2AR ag CP1 43.3 | FAP fluor counter inactive
Cc1cn(Cc2ccccc2)c(=O)[nH]c1=O	none
COc1ccc(-c2nc3c4ccccc4ccn3c2CN2CCOCC2)cc1OC	Beta2AR agonist 53.2 (no result: TLR4-MyD88 BLA) | B2AR ag CP1 41.2 | FAP fluor counter inactive
CC(C)(C)NC(=S)NNC(=O)c1cccc(Br)c1	none | B2AR ag CP1 inactive | FAP fluor counter inactive
COc1cccc(OCc2nnc(-c3cccs3)o2)c1	Beta2AR agonist 50.5 | B2AR ag CP1 57.8 | FAP fluor counter inactive
Cc1ccc(-c2cn(-c3ccccc3)c(=S)[nH]2)cc1C	none (no result: TLR4-MyD88 BLA)
CCn1nc(NC(=O)Cc2ccc(OC)cc2)c2cc3cccc(C)c3nc21	none (no result: TLR4-MyD88 BLA)
Cc1cccc(NC2=C/C(=N/S(=O)(=O)c3cccs3)c3ccccc3C2=O)c1	none (no result: NTR1 agonist)
NS(=O)(=O)c1ccc(NC(=O)c2cccc(N3C(=O)c4ccccc4C3=O)c2)cc1	Beta2AR agonist 85.5 (no result: TLR4-MyD88 BLA) | B2AR ag CP1 41.8 | FAP fluor counter inactive
O=C1CC(c2ccccc2)(c2ccccc2)c2ccccc21	Beta2AR agonist 59.3 (no result: NTR1 agonist, A1 inh, TLR4-MyD88 BLA) | B2AR ag CP1 39.0 | FAP fluor counter inactive
CCc1c(C(=O)N/N=C/c2ccc(OCc3ccc(F)cc3)c(OC)c2)nnn1-c1nonc1N	none (no result: TLR4-MyD88 BLA)
O=C(Nc1ccc2oc(-c3ccccc3F)nc2c1)c1ccccc1F	none (no result: TLR4-MyD88 BLA) | B2AR ag CP1 inactive | FAP fluor counter inactive
COc1ccc(CCC(=O)Nc2sc(C(=O)N(C)C)c(C)c2C#N)cc1	none (no result: A1 inh, TLR4-MyD88 BLA)
O=C1OC(c2ccccc2)(c2ccccc2)c2ccccc21	Beta2AR agonist 56.5 (no result: NTR1 agonist, A1 inh, TLR4-MyD88 BLA) | B2AR ag CP1 inactive | FAP fluor counter inactive
CCOC(=O)Cn1nc(C)n(-c2ccc(C(C)(C)C)cc2)c1=O	Beta2AR agonist 51.0 | B2AR ag CP1 inactive | FAP fluor counter inactive
S=c1[nH]nc(CCc2nc3ccccc3[nH]2)n1-c1cccc(Cl)c1	none
CCc1ccc(OCC(=O)Nc2ccc(-c3nc4ccccc4o3)c(O)c2)cc1	Beta2AR agonist 93.2 | B2AR ag CP1 1.1 | FAP fluor counter inactive
